# Bioassay records: PubChem, several laboratories
# Rows were chosen to be rich in hits. Some 4.8% of all compounds tested hit in one or more screens of this group.
# DAX1 inh-1: inhibits human nuclear receptor DAX1. HEK293 Gal4-DAX1 luciferase reporter, luminescence. 340,000 tested, 0.99% active. P51843. inhibition, % at 6.75 µM;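 active means inhibition above the mean over all tested compounds plus 3 SD, cut at about 4.2% in these data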;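 further: 0% = DAX1-transfected cells with DMSO and 100% = empty-vector control cells with DMSO; inhibition shows as a rise in luminescence from relieved DAX1 repression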
# DAX1 inh-2: inhibitors of DAX1 repression of SF-1 activated StAR promoter; HEK293T StAR-luciferase reporter, SF-1/DAX-1 repression relief; inhibition, % at 6.8 µM; 370,000 tested, 1.1% active;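 active means inhibition above the mean over all tested compounds plus 3 SD, cut at about 3.6% in these data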;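 further: 0% = DAX-1 cells with DMSO and 100% = cells lacking DAX-1 with DMSO; higher inhibition means more luminescence from relief of DAX-1 repression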
# ssDAF-12 act: activates DAF-12 receptor from parasite S. stercoralis. HEK293 ssDAF-12/GRIP1 lit1-tk-luc reporter, luminescence; % of 3 µM dafachronic acid response. activation, % at 6.8 µM. 370,000 tested, 1% active. AID 652126;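 active means activation above the mean over all tested compounds plus 3 SD, cut at about 0.9% in these data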;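 further: 0% = DMSO-only wells and 100% = 3 µM delta7-dafachronic acid wells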
# hcDAF-12 act: H. contortus DAF-12 activation, primary screen; activation, % at 6.8 µM; HEK293 hcDAF-12 lit1-tk-luc reporter, luminescence; 0% DMSO, 100% Δ7-dafachronic acid; 370,000 tested, 1.4% active; AID 652067;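 active means activation above the mean of all tested compounds plus 3 SD, cut at about 5.5% in these data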;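 further: 100% = response to 3 µM Δ7-dafachronic acid high control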
# hgDAF-12 ag: activates the H. glycines DAF-12 receptor ligand-binding domain | HEK293 GAL4-hgDAF12 UAS-luciferase reporter, agonist luminescence; normalized to butyrate control | activation, % at 6.8 µM | 370,000 tested, 1.8% active;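 active means activation above a cutoff set at the mean of all screened compounds plus 3 SD, cut at about 10% in these data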;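 further: 0% = DMSO wells and 100% = sodium butyrate wells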
# Rev-erbA mod: modulators of human Rev-erb alpha DNA binding; Rev-erbα–FITC-DNA binding, fluorescence polarization, 90 min; 370,000 tested, 0.79% active; P20393; activity, % at 10 µM;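 active means activity above about 14%, limit read from the data; passing the limit was not always enough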;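 further: 0% = DMSO wells with 35 nM protein and 100% = DMSO wells with 750 nM protein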
# Target sequence (P20393 whole entry, looked up): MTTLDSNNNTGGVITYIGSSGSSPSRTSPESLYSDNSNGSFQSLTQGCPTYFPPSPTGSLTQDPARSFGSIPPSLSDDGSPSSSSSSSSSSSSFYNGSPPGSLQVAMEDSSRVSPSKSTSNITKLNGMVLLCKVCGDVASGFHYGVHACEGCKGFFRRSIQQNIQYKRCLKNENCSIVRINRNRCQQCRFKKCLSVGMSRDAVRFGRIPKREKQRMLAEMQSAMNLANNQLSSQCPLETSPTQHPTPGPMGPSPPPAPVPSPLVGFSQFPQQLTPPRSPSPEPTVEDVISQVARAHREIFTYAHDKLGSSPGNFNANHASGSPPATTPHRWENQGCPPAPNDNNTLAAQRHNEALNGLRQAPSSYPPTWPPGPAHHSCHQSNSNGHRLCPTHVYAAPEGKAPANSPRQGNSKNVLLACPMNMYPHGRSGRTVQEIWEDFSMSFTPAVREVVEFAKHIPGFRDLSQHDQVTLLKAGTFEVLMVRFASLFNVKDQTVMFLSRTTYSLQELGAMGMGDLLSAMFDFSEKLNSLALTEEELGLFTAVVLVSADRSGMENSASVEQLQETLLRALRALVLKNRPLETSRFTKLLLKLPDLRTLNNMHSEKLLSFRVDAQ
# hgDAF12 conf: confirmation of H. glycines DAF-12 agonists; activation, % at 6.8 µM; HEK293 GAL4-hgDAF12 luciferase reporter, agonist mode; percent of butyrate response; AID 743050; 3,300 tested, 80% active; shares compounds with hgDAF-12 ag;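 active means mean activation over triplicate wells above the hit cutoff derived from the earlier primary screen, cut at about 11% in these data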;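 further: 0% = DMSO low control and 100% = 2 mM sodium butyrate high control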
# LXR ag 2: activates human LXR-beta, counter-screen for DAF-12 agonists; shares compounds with hgDAF-12 ag; HEK293 Gal4-LXR luciferase reporter, 24 h; activation, % at 6.8 µM; 3,300 tested, under 10 active;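 active means mean activation of the triplicate above a set limit carried over from the primary screen, none filed active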
# Numbers without * were called inactive; / = no result shown.
SMILES,DAX1 inh-1,DAX1 inh-2,ssDAF-12 act,hcDAF-12 act,hgDAF-12 ag,Rev-erbA mod,hgDAF12 conf,LXR ag 2
COc1ccc(Cc2c(-c3ccc(F)cc3)nc3ccc(Br)cn23)c(C)c1,/,0,0,2,14*,4,8,0
Cc1cc(N2CCOCC2)ccc1/C=C1/SC(=O)NC1=O,1,1,0,5,16*,0,9,0
COC(=O)[C@]12C[C@H](CC(=O)NCc3ccc(OC)c(OC)c3)C(=O)N(Cc3cccc4ccccc34)C1=C[C@H](C(C)(C)C)O[C@@H]2C,/,-1,-1,-1,0,0,/,/
C[N@+]12CCCC[C@@H]1CCC(=C(c1cccs1)c1cccs1)C2,/,/,/,/,/,0,/,/
COC(=O)C1CN(C2CCCC2)CCS(=O)(=O)N1Cc1cn(Cc2ccc(F)cc2)nn1 (stereo not drawn),/,0,-1,-2,0,-2,/,/
O=C(NCC1CCCO1)c1sc2ccccc2c1Cl (stereo not drawn),2,3,-1,3,14*,-4,10,0
O=S(=O)(CC1NCc2ccccc21)NCc1ccc(F)cc1 (stereo not drawn),/,0,1,2,1,4,/,/
Cc1cc(NC(=O)c2c(Cl)cccc2Cl)no1,-1,0,0,-2,-1,-7,/,/
COc1ccc(/C(N)=N/OC(=O)CC2CCCCC2)cc1OC,1,-1,-1,-1,5,0,/,/
CN(C(=O)c1cccc(COc2ccc(Cl)cc2Cl)c1)c1ccccc1,-2,1,-1,2,13*,-5,13*,1
Cc1ccc(NC(=O)COC(=O)c2ccccc2-c2nc3ccccc3s2)c(C)c1,-1,0,-2,0,0,4,/,/
Fc1ccccc1CSc1ccc(-c2ccco2)nn1,4,4.1*,0,2,16*,4,15*,1
CCOC(=O)[C@]12CCCCC/C=C\1N(Cc1ccc(OC)cc1)C(=O)[C@H]2CC(=O)NCc1cccs1,/,0,0,-2,4,-4,/,/
Cc1ccc(C(=O)Nc2nc(=O)n(C(=O)CC(C)C)s2)cc1,1,0,-1,0,0,2,/,/
O=C(N/N=C/c1c(-c2ccccc2)[nH]c2ccccc12)c1cccnc1,0,-2,0,1,18*,2,10,0
Cc1ccc(C)c(NC(=O)C(OC(=O)c2cnc(C)cn2)c2ccccc2)c1 (stereo not drawn),-1,2,0,1,1,3,/,/
COc1ccccc1C(=O)O/N=C(\N)c1ccccc1Cl,3,2,0,4,17*,1,11*,0
Cc1cc(Nc2ccc(Cl)c(C(F)(F)F)c2)cc(=O)n1-c1ccc(Cl)c(C(F)(F)F)c1,/,-2,-1,-1,-5,2,/,/
O=C(Cc1ccccc1)NCC1CCCO1 (stereo not drawn),0,0,-1,-1,0,-2,/,/
CN1CCN(/C=N/c2sc3c(c2C#N)CCCCC3)CC1,6.8*,1,1,6.4*,19*,1,19*,1
O=C(/C=C/c1ccnc2ccccc12)c1cccs1,1,2,0,4,14*,2,15*,1
C#CCNC(=O)C[C@H]1C(=O)N(CCc2ccc(Cl)cc2)C2=CCCC[C@@]21C(=O)OCC,/,-2,-2,-5,-2,-1,/,/
CCOc1ccc2nc(NC(=O)C3CCCO3)sc2c1 (stereo not drawn),2,3,0,4,18*,-5,16*,1
Cc1ccc(C(=O)CNc2ccc(C)c(Cl)c2)cc1,1,1,-1,0,-1,-3,/,/
NC(=O)c1ccc(NCCc2cccs2)cc1,/,2,-1,0,4,-1,/,/
SMILES,DAX1 inh-1,DAX1 inh-2,ssDAF-12 act,hcDAF-12 act,hgDAF-12 ag,Rev-erbA mod,hgDAF12 conf,LXR ag 2
COC(=O)[C@]12C[C@H](CC(=O)N3CCSCC3)C(=O)N(Cc3ccc(Cl)cc3Cl)C1=C[C@H](C(C)(C)C)O[C@@H]2C,/,-1,-1,-3,1,2,/,/
O=C(N/N=C/c1ccccc1)c1n[nH]c2c1CCCC2,-1,3,1.1*,2,17*,-2,16*,1
Cn1c(COc2ccccc2)nnc1SCC(=O)Nc1ccccc1-c1ccccc1,/,-2,-1,-4,1,-2,/,/
O=C(NCC1CCCO1)c1cccc2ccccc12 (stereo not drawn),2,0,0,-2,3,6,/,/
Cc1cccc(C)c1N=Nc1c(C)cc(O)cc1C,1,0,0,0,0,7,/,/
Cc1c(C(=O)NCC2CCCO2)oc2ccc3c(c12)C(=O)CC(C)(C)O3 (stereo not drawn),0,1,0,5,17*,3,12*,1
Cc1cc(/C=N/NC(=O)c2cccs2)c(C)n1-c1cnccn1,2,3.9*,0,4,16*,-2,15*,1
Nn1c(SCC(=O)Nc2nccs2)nnc1-c1cc(-c2ccc(F)cc2)n[nH]1,/,1,-1,0,3,-10,/,/
CCOc1ccc(-c2nnc(NC3=NCCCCC3)o2)cc1,2,1,0,2,15*,1,13*,1
COc1ccc(C(=O)c2coc3ccc(O)cc23)cc1,2,3,1,5,16*,-1,20*,1
COc1ccccc1/C=C/C(=O)Nc1ccc2c(c1)OCCO2,-2,3,0,5,17*,2,18*,1
CCN(CC)C(=O)Cn1c2ccccc2c2nc3n(c(=O)c21)CCS3,/,/,-1,0,-2,-4,/,/
CCCn1cnc2cc(NC(=O)c3cccs3)ccc21,2,1,0,3,13*,1,10,0
CCc1ccc(-c2cc(C(=O)N/N=C/c3c[nH]c4ccccc34)[nH]n2)cc1,0,-3,1,3,18*,7,1,0
COc1ccc(CNc2nc3ccccc3n2C)c(O)c1,4,4.5*,0,4,17*,-1,21*,1
COc1cc(OC)c(-c2nc3ccccc3s2)cc1OC,0,-1,0,3,-1,0,/,/
CCCCOC(=O)Nc1ccc(N2CCCCC2)cc1,1,3,0,4,13*,-3,13*,1
